# Bioassay records (PubChem)
# An excerpt weighted towards active compounds, which were near 4% of everything screened.
# GDH-TPI counter-1: inhibits GDH-TPI coupling enzymes, artifact for Mtb FBA screen. GDH-TPI coupled enzyme counterscreen, NADH absorbance. inhibition, % at 4.8 µM. 1.2% of 360,000 active. AID 588335; in the data active means inhibition above about 30%;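 further: 0% = DMSO wells and 100% = wells lacking the enzyme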
# Rv3671c protease: inhibits the M. tuberculosis serine protease Rv3671c; P9WHR9; inhibition, % at 5.96 µM; 0.048% of 320,000 active; in the data active means inhibition above about 38%;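 further: extracellular domain of Rv3671c used as enzyme; 0% = enzyme with DMSO and 100% = no enzyme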
# RecA intein inh: Mtb RecA intein splicing inhibition; cell-free RecA intein splicing, fluorescence; inhibition, % (test concentration not listed); 0.75% of 290,000 active; in the data active means inhibition above about 30%;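 further: 0% = vehicle wells and 100% = reference inhibitor control wells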
# Target sequence (P9WHJ3 whole entry, looked up): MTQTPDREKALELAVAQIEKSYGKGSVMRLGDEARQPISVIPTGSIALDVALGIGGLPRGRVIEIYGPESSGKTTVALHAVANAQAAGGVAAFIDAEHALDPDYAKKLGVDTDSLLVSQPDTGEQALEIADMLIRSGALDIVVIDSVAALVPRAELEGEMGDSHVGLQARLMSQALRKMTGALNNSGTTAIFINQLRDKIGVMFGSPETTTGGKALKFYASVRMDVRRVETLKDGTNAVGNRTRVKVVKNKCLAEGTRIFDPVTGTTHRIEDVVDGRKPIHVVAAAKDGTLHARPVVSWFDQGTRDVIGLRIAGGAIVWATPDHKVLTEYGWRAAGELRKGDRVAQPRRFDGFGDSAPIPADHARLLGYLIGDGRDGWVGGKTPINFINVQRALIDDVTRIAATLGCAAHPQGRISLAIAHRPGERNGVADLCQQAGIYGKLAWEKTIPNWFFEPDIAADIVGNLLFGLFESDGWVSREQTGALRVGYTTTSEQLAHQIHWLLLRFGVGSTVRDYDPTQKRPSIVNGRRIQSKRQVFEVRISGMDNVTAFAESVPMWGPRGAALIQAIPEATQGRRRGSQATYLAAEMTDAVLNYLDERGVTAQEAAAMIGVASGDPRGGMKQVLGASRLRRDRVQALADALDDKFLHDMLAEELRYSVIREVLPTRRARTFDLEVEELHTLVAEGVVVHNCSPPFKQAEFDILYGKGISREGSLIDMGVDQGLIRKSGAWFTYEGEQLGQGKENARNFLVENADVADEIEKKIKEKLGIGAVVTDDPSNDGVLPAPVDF
# Mtb betalactam: beta-lactam sensitization of Mtb H37Rv. 0.27% of 330,000 active. inhibition, % at 25 µM. AID 434955. M. tuberculosis H37Rv growth with meropenem, percent inhibition; call rule not given here;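 further: growth measured after seven days incubation then overnight dye step; 0% = bacteria only wells and 100% = bacteria with antibiotic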
# UGM FP inh: blocks M. tuberculosis UGM enzyme. P9WIQ1. purified UGM, fluorescence polarization probe displacement. inhibition, % at 10 µM. 0.06% of 320,000 active; in the data active means inhibition above about 10%, passing the limit was not always enough
# FBA Mtb inh: inhibits M. tuberculosis FBA enzyme | purified M. tuberculosis FBA, fluorescence read-out | inhibition, % at 1 µM | 2.3% of 360,000 active | AID 588726;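 further: 0% = vehicle and 100% = reference inhibitor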
# Mtb FBA confirm: confirmation of M. tuberculosis fructose-bisphosphate aldolase inhibitors | 78% of 5,600 active | shares compounds with FBA Mtb inh | AID 651616 | inhibition, % at 1 µM | purified M. tuberculosis FBA, fluorescence read-out;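 further: 0% = vehicle wells and 100% = reference inhibitor wells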
# GDH-TPI counter-2: inhibits GDH-TPI coupling enzymes, flagging Mtb FBA hits; inhibition, % at 1 µM; AID 652141; shares compounds with FBA Mtb inh; GDH-TPI coupled enzyme counterscreen, fluorescence; 81% of 5,600 active; in the data active means inhibition above about 10%
# GDH-TPI DR: GDH-TPI dose response counter-screen for Mtb FBA. GDH-TPI coupled enzyme assay, fluorescence, artifact counterscreen. IC50, µM. 79% of 170 active. AID 652145. shares compounds with FBA Mtb inh; call rule not given here
# Active calls of the source: *; x = not tested or not shown; + = active, no number. Unless noted, no stated cut-off is given here; in the data, active means inhibition above about 27%; inactive means the rest.
SMILES,GDH-TPI counter-1,Rv3671c protease,RecA intein inh,Mtb betalactam,UGM FP inh,FBA Mtb inh,Mtb FBA confirm,GDH-TPI counter-2,others
CN(C)c1ccc(-c2ccnc3c2CC(C)(C(=O)NCc2cccs2)O3)cc1 (centres undefined),19,x,x,x,x,40*,32*,9,GDH-TPI DR=1*
COC(=O)C1(C)NC(=O)c2ccccc2N1 (centres undefined),0,1,0,2,-3,30*,39*,42*,
O=C1c2cccc3cccc(c23)C(=O)N1CCO,33*,x,x,x,x,51*,158*,162*,
CCN(CC)C(=O)Cc1c(O)c2ccccc2[nH]c1=O,19,19,-7,10,1,29*,98*,70*,
O=c1[nH]c2cc3c(cc2cc1CN(CC1CCCO1)S(=O)(=O)c1ccccc1)OCCO3 (centres undefined),21,-3,3,1,0,28*,-1,-5,
O=Nc1c(O)ccc2cc(S(=O)(=O)O)ccc12,6,x,x,x,x,-4,x,x,
Cc1ccc(S(=O)(=O)N(C)C)cc1NC(=O)CCNC(=O)c1ccco1,16,-8,3,-5,-1,1,x,x,
CC(Oc1ccc(F)cc1)C(=O)N(CCC1=CCCCC1)c1c(N)n(Cc2ccccc2)c(=O)[nH]c1=O (centres undefined),0,1,0,-1,-2,-2,x,x,
N=c1oc2ccc3ccccc3c2cc1C(N)=S,5,-3,-114,50,-1,104*,33*,17*,
O=C(CN1C(=O)c2cccc3cccc(c23)C1=O)N1CCCCCC1,27,4,-1,-5,3,33*,96*,85*,
CCN1C(=O)[C@H]2[C@H]3CN=C(SC)N3[C@@](C)(C(=O)OC)[C@H]2C1=O,7,x,x,x,x,0,x,x,
Cc1c(OC(C)C(=O)NCc2ccncc2)ccc2c3c(c(=O)oc12)CCCC3 (centres undefined),12,-5,0,99,0,34*,0,-3,
COc1cccc(C2NC(c3cccc(OC)c3O)C(C)C(=O)C2C)c1O (centres undefined),-3,-4,1,5,3,3,x,x,
COCC(=O)Nc1nc2n(n1)C(c1ccc(OC)cc1)CC(c1ccc(OC)cc1)N2 (centres undefined),7,x,-11,x,x,0,x,x,
CC(=O)N1c2ccc(S(=O)(=O)NCC3CCC(C(=O)N4CC(C)CC(C)C4)CC3)cc2CC1C (centres undefined),5,0,0,1,-2,-2,x,x,
Fc1cccc2sc(Nc3nnc(-c4ccco4)o3)nc12,30,5,-2,95,0,33*,198*,166*,
O=c1[nH]c2ccc(Cl)cc2c(O)c1Cc1ccccc1,12,-8,-5,10,4,35*,+,193*,
COc1cccc(NC(=O)N(C)C[C@H]2Oc3cc(Br)ccc3S(=O)(=O)N([C@H](C)CO)C[C@H]2C)c1,-2,x,x,x,x,0,x,x,
O=C(c1c[nH]c(C(=O)C(Cl)(Cl)Cl)c1)c1c(F)cccc1F,5,-12,14,-2,3,2,x,x,
CCOC(=O)c1sc2nc(C)nc(NCCc3ccccn3)c2c1C,3,-2,2,-1,1,71*,22,12*,
COc1ccc(CNC(=O)C2Cc3c(-c4ccc5c(c4)OCO5)ccnc3O2)cc1OC (centres undefined),8,x,x,x,x,31*,+,+,
O=C1NC(=O)C(=C2CCOC2=O)N1,12,x,x,x,x,-3,x,x,
C[C@@H]1CN([C@@H](C)CO)C(=O)CCCn2nncc2CO[C@H]1CN(C)Cc1ccc2cccnc2c1,8,x,x,x,x,4,x,x,
COc1ccc(-c2csc(-c3ccc(C(=O)O)cc3)n2)cc1,22,-4,1,54,5,49*,58*,43*,
NCCNc1ccc(C(=O)N2c3ccccc3Sc3ccccc32)cc1[N+](=O)[O-],-1,5,3,11,1,-4,x,x,
SMILES,GDH-TPI counter-1,Rv3671c protease,RecA intein inh,Mtb betalactam,UGM FP inh,FBA Mtb inh,Mtb FBA confirm,GDH-TPI counter-2,others
Cc1ccc(NC(=O)CSCC(=O)NCCc2ccccc2)c(C)c1,3,-3,x,2,2,0,x,x,
CCc1cc2c(=O)c(-c3ccc4c(c3)OCO4)coc2c(CN(C)C)c1O,28,0,-2,3,-5,23,x,x,
Cn1cc(C(=O)C(=O)N2CCCCC2)c2ccccc21,8,x,x,x,x,-1,x,x,
CN1CCc2c1nc1ccccc1c2N=C1CCCN1Cc1ccccc1,10,0,x,-3,-2,12,x,x,
Cc1ccc(-n2c(N)c(C#N)c(-c3ccccc3)c(C#N)c2=O)cc1,29,2,-1,-3,2,-1,x,x,
CCN1C(=O)[C@@H]2[C@@H](c3ccc(-c4ccc(C(C)=O)cc4)c(OC)c3)N3CCCC[C@@]3(C(=O)OC)[C@@H]2C1=O,1,10,-2,-17,0,5,x,x,
CNS(=O)(=O)c1ccc2c3c(cccc13)C(=O)N2,17,x,-154,-4,-3,56*,17,4,GDH-TPI DR=2.9*
CCCCC1OC23CCCCC2C(C#N)(C#N)C1(C#N)C(=N)O3 (centres undefined),-15,4,-139,3,6,45*,64*,51*,
Cc1ccccc1N(C(=O)c1snc(C(N)=O)c1N)C(C(=O)NCC1CCCO1)c1ccc(N(C)C)cc1 (centres undefined),10,2,1,0,0,3,x,x,
COC(=O)C1=CN(Cc2ccc(F)cc2)C=C(C(=O)OC)C1c1cc(OC)c(OC)c(OC)c1,2,1,-52,2,1,29*,10,9,GDH-TPI DR=2.9*
CCCSc1nnc(NC(=O)c2sc3nc(-c4cccs4)ccc3c2N)s1,37*,0,-25,x,3,43*,153*,116*,
CC(=O)Nc1ccc(S(=O)(=O)NCCc2cn3nc(C)c(C)nc3n2)cc1,5,4,-103,4,-1,43*,59*,49*,
c1cnc2nc(CSc3ncn[nH]3)cn2c1,3,5,-2,1,4,88*,184*,144*,
CC1N=C(SCC(=O)c2ccc(F)cc2)N2C(C)N=C(SCC(=O)c3ccc(F)cc3)N12 (centres undefined),8,x,x,x,x,5,x,x,
Nc1ncnc2c1ncn2[C@@H]1O[C@H](CNC(=O)[C@@H](N)Cc2ccc(C(=O)c3ccccc3)cc2)[C@@H](O)[C@H]1O,x,x,x,x,x,-1,x,x,
